# Data from PubChem BioAssay AID2796 (The Scripps Research Institute Molecular Screening Center, 2010).
# Out of some 320,000 compounds screened, about 8,000 (2.5%) were called active. This excerpt belongs to a sample that is enriched for actives. A number with no mark means an inactive call. No stated cut-off is given here; in the data, active means activation above about 47%; inactive means the rest.
# Target: Aryl hydrocarbon receptor (Homo sapiens) (UniProt P35869)
# Experiment: AHR activators, primary screen, cell-based, luminescence, luciferase reporter, human (AID 2796);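 further: 0% = vehicle wells and 100% = reference agonist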
# Settings: AHR-responsive luciferase reporter cells, at 5 µM, stronger effect = higher value
# Chain of Aryl hydrocarbon receptor (Homo sapiens) (P35869 whole entry, looked up): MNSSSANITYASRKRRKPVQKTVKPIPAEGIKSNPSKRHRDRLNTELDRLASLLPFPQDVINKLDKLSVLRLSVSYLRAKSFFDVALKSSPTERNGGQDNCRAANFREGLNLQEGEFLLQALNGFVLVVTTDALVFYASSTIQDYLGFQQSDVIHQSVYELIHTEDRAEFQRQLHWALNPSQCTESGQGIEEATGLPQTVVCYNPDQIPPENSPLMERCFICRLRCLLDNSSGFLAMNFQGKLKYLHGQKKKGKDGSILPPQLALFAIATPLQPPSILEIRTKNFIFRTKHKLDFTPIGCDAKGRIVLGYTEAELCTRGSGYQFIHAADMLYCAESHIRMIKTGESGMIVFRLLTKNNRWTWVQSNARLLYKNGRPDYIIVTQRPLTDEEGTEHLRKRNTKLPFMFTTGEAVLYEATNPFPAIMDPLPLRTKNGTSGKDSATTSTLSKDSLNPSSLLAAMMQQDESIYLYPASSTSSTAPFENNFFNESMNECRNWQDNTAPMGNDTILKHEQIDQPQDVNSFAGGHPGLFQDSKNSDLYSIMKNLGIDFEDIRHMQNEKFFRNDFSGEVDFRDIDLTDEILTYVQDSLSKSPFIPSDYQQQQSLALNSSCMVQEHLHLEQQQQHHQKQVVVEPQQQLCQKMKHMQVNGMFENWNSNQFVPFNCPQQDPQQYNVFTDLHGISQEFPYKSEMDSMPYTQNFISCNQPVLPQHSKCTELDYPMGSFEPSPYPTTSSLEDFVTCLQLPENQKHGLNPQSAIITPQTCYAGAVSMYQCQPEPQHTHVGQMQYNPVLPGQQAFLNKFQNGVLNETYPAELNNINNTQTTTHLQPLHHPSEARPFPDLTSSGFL
row,Structure (SMILES),activation
1,CSc1ncccc1C(=O)Nc1cccc(S(=O)(=O)N2CCOCC2)c1,-0.18%
2,CCN(CC(=O)NC1CCS(=O)(=O)C1)c1nc(-c2cccnc2)nc2ccccc12 (stereo not given),1.86%
3,C=CCn1c(=NC(=O)c2ccc(S(=O)(=O)N3CCCC3)cc2)sc2cc(NC(C)=O)ccc21,1.47%
4,O=C(Nn1c(-c2ccc(Cl)cc2)nc2ccccc2c1=O)c1cccnc1Cl,104% (active)
5,CCOC(=O)CN1C(=O)C(=O)c2cc(C)ccc21,-0.46%
6,COc1cc(/C=N/NC(=O)c2cccnc2)ccc1OC(=O)c1cccc(Br)c1,18.7%
7,CC12CCC(C(=O)N3CCN(c4ncccn4)CC3)(c3nc4ccccc4nc31)C2(C)C (stereo not given),16.9%
8,C=CCNC(=O)COc1coc(CN2CCN(Cc3ccccc3)CC2)cc1=O,1.03%
9,CCOc1cc(/C=N/O)ccc1OCc1ccccc1F,50.4% (active)
10,CCOC(=O)c1c(C2CC2)csc1NC(=O)CSCc1c(C)noc1C,74.2% (active)
11,Cc1nn(Cc2ccccc2)c(C)c1C(=O)NCCCN1CCCC1=O,2.56%
12,CCC(C(=O)OC)n1cnc2c(oc3ccccc32)c1=O (stereo not given),2.16%
13,COc1ccccc1NC(=O)c1ccc(C)s1,26.2%
14,CC1Cc2ccccc2N1C(=O)CSc1nnc(C2CC2)n1C (stereo not given),93% (active)
15,CCN(CCCNC(=O)CSc1cc(=O)n(C)c2cc(Cl)ccc12)Cc1ccccc1,-0.33%
16,O=C(O)CCCCCNc1ncnc2ccc(Br)cc12,4.84%
17,O=C(Nc1ccc(Cl)cc1)N1CCc2[nH]c3ccccc3c2C1,25.4%
18,O=C1/C(=C/c2ccc3c(c2)OCO3)Oc2cc(OCC(=O)N3CC(O)C[C@H]3C(=O)O)ccc21 (stereo not given in full),0.62%
19,CCCNC(=O)COc1coc(CN2CCN(Cc3ccccc3)CC2)cc1=O,1.71%
20,C=CCn1c(C)cc(C2=NNC(=NCC)SC2)c1C,-11%

row,Structure (SMILES),activation
1,CC(C)C(=O)Nc1c(O)c2ccccc2[nH]c1=O,-0.12%
2,Cc1ccc(/C([O-])=C(/C(=S)NCc2ccco2)[n+]2ccccc2)cc1[N+](=O)[O-],2.88%
3,Brc1ccc(C2CC(c3ccccc3)=Nc3ccccc3N2)cc1 (stereo not given),104% (active)
4,COc1cccc(NC(=O)[C@H](Cc2c[nH]c3ccccc23)NC(=O)[C@@H]2Cc3ccccc3CN2)c1,8.95%
5,COc1cccc(OC)c1C(=O)Nc1c(C(=O)N2CCN(c3ccccn3)CC2)oc2ccccc12,-3.46%
6,O=C(Nc1ccc(Cl)cn1)c1ccc2c(c1)OCCO2,-5.76%
7,Fc1ccc(CSc2nnc(-c3cc4c(s3)-c3ccccc3CC4)o2)cc1,51.6% (active)
8,O=C1Nc2ccccc2/C1=C/c1ccnc2ccccc12,8.16%
9,COc1ccc(CN2CN(C3CCCC3)CSC2=S)cc1,-1.37%
10,O=C(Nc1cccc2cccnc12)c1cccc(Cl)c1,59.2% (active)
11,CCN(CC)CC1(O)CCN(C(=O)c2ccc(Cl)c(Cl)c2)CC1,10.4%
12,COc1ccccc1-c1nnc(SCC(=O)N2CC(C)CC(C)C2)o1 (stereo not given),29%
13,CCCc1cc(-c2nc(-c3ccc(C)cc3)cs2)ccn1,23.7%
14,CC(=O)Nc1ccc(NC(=O)CCN2C(=O)C3CC=CCC3C2=O)cc1 (stereo not given),-0.48%
15,C/C=C/C(=O)OCC(=O)Nc1ccc(F)cc1Cl,0.16%
16,CN(CC(=O)Nc1ccc(OC(F)F)cc1)S(=O)(=O)/C=C/c1ccccc1,3.23%
17,CSC(=S)N/N=C/c1c[nH]c2ccccc12,82% (active)
18,O=C(CCNC(=O)c1ccccc1Cl)NN=Cc1ccco1,-0.2%
19,O=C(COC(=O)COc1ccccc1F)Nc1cccc(S(=O)(=O)N2CCCCC2)c1,0.3%
20,CCn1ccnc1CN(C)Cc1nc(-c2ccc3c(c2)OCO3)no1,86.7% (active)

row,Structure (SMILES),activation
1,O=C(CSc1nccc(=O)[nH]1)Nc1ccc(N2CCOCC2)c(Cl)c1,0.92%
2,c1ccc(-n2nc3ccccc3n2)cc1,-5.11%
3,COc1cc(/C=N/Nc2nn3cnnc3c3ccccc23)cc(OC)c1OC,38.4%
4,Cn1ncc2c(N3CCCCC3)nc(NCCCO)nc21,5.05%
5,O=C(C[n+]1cc(Br)cc2ccccc21)c1ccc(F)cc1,58.6% (active)
6,CSc1nc2sc3c(c2c(=O)[nH]1)CCc1ccccc1-3,74% (active)
7,c1ccc2c(CNn3cnnc3)cccc2c1,0.98%
8,Cc1ccc(-c2nc(-c3ccncc3)no2)c(C)c1,3.29%
9,COc1cccc(CNS(=O)(=O)c2cc3c(cc2C)n(C)c(=O)c(=O)n3C)c1,-0.05%
10,CCCCNC(=O)C1CCCN(S(=O)(=O)c2ccc(S(=O)(=O)NCC(C)C)cc2)C1 (stereo not given),-3.28%
11,O=C(Nc1cccc([N+](=O)[O-])c1)c1ccc2c(c1)OCO2,14.3%
12,CN(C)/C=C1/Nc2ccccc2C1=O,33.7%
13,O=C(CSc1nc2ccccc2[nH]1)N/N=C/C=C\c1ccccc1[N+](=O)[O-],26.7%
14,COCCN1C2=C(COC(C)(C)C2)C(=S)NC1c1ccccc1 (stereo not given),0.78%
15,Cc1nc2ccccc2nc(=O)c1NNc1ccc([N+](=O)[O-])cc1,47.2% (active)
16,CCN(CC)C(=O)C(=O)Nc1cccc(Br)c1,4.98%
17,CCc1noc(C)c1C(=O)Nc1nc(-c2ccccc2)cs1,55.4% (active)
18,O=C(NC(=O)c1ccc(Cl)c(Cl)c1)OC1CCS(=O)(=O)C1 (stereo not given),2.16%
19,Cc1cc(F)ccc1S(=O)(=O)Nc1ccc(C(=O)N(C)Cc2ccco2)cc1,-1.13%
20,Cc1ccc(NS(=O)(=O)c2ccc(N/N=C/c3ccccc3OCC(=O)O)c([N+](=O)[O-])c2)c(C)c1,2.69%
